Measured values from PubChem BioAssay (NCATS).
Calls of active or inactive are those of the source. Unless noted, calls follow the shape of the full dose curve. Residues, ends and D or L forms follow the SMILES beside them. *: point of attachment. Cbz = O=C(OCc1ccccc1)*

biological target: Glucocorticoid receptor (Homo sapiens) (UniProt P04150); test: GR-GFP Redistribution (AID 450;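 active = compounds whose dose series gives a full or clear partial fitted curve of increased nuclear translocation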); settings: U2OS GR-GFP nuclear translocation, laser cytometry, 2 h
Sequence (P04150 whole entry, looked up, the tested form may be a part): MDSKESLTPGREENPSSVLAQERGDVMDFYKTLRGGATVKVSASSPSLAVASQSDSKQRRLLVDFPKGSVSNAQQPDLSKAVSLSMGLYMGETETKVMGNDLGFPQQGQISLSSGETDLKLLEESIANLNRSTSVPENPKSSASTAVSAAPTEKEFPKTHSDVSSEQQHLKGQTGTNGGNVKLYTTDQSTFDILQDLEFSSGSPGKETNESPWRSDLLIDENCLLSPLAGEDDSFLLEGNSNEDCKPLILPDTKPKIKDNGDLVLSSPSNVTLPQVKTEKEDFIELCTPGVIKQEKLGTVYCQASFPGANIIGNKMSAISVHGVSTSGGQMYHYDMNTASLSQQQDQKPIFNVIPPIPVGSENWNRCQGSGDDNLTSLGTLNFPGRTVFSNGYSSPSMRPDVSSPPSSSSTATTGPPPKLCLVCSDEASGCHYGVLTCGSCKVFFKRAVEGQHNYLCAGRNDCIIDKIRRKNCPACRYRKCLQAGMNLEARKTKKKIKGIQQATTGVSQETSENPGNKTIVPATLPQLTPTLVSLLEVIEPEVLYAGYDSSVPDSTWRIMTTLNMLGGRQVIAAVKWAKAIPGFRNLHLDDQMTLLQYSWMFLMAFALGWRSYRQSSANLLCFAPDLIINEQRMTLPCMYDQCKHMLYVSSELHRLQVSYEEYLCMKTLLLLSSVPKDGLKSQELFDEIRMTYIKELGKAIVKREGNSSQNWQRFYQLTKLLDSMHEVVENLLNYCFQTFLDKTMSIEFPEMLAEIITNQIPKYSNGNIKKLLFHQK
Potency is read from the fitted curve at half-maximal effect.

Compound | Potency
COc1ccccc1N1CCN(CCN(C(=O)c2ccc(F)cc2)c2ccccn2)CC1 | > 46 µM (inactive)
O=C1Nc2ccc(I)cc2/C1=C/c1cc(Br)c(O)c(Br)c1 | > 46 µM (inactive)
CCN(CC)CCCCCCCCOC(=O)c1cc(OC)c(OC)c(OC)c1 | > 46 µM (inactive)
NC(=Nc1ccccc1)NC(=O)c1nc(Cl)c(N)nc1N | > 46 µM (inactive)
O=C(OCCN1CCOCC1)C1(c2ccccc2)CCCCC1 | > 46 µM (inactive)
CC(C)[C@H](NC(=O)OCc1ccccc1)C(=O)N[C@H](C=O)Cc1ccccc1 (Cbz-Val-Phe-aldehyde) | > 46 µM (inactive)
O=C(O)C1=CCCNC1 | > 46 µM (inactive)
NCCNS(=O)(=O)c1cccc2c(Cl)cccc12 | > 46 µM (inactive)
O=c1[nH]c(=O)c2nc3ccccc3nc2[nH]1 | > 46 µM (inactive)
CC1CCN(CC[C@H]2CCCN2S(=O)(=O)c2cccc(O)c2)CC1 | > 46 µM (inactive)
CCc1ccc2c(-c3cccc(Cl)c3)nc(=O)n(CC)c2n1 | > 46 µM (inactive)
N[C@H](C(=O)O)[C@H](O)C(=O)O | > 46 µM (inactive)
Cc1nc(N=Nc2cc(S(=O)(=O)O)c3cc([N+](=O)[O-])cc(S(=O)(=O)O)c3c2)c(COP(=O)(O)O)c(C=O)c1O | > 46 µM (inactive)
NC1(C(=O)O)CC1 | > 46 µM (inactive)
OC1(c2ccc(Cl)cc2)CCN(Cc2c[nH]c3ccccc23)CC1 | > 46 µM (inactive)
C/C(=C\c1ccc(C(=O)O)cc1)c1ccc2c(c1)C(C)(C)CCC2(C)C | > 46 µM (inactive)

Compound | Potency
COc1cc(CNC(=O)CCCCCCC(C)C)ccc1O | > 46 µM (inactive)
CCCCCCCCCCC/C=C\C(C)(C)/C=C\CCCC(=O)O | > 46 µM (inactive)
N=C(N)SCCN | > 46 µM (inactive)
O=C(O)C1=CC(=C(c2ccc(O)c(C(=O)O)c2)c2ccc(O)c(C(=O)O)c2)C=CC1=O | > 46 µM (inactive)
CCCn1c(=O)c(C)cn2nc(N)nc12 | > 46 µM (inactive)
COc1ccc2c(c1)c(CC(=O)O)c(C)n2Cc1ccc(Cl)cc1 | > 46 µM (inactive)
CC(=O)NNC(=O)N1Cc2ccccc2Oc2ccc(Cl)cc21 | > 46 µM (inactive)
O=C(O)Cc1c[nH]c2ccc(O)cc12 | > 46 µM (inactive)
NC[C@@H]1O[C@H](c2ccccc2)Cc2c1ccc(O)c2O | > 46 µM (inactive)
CCCCCC[C@@H]([C@@H](C)O)n1cnc2c(N)ncnc21 | > 46 µM (inactive)
NC(=O)CNCCC(c1ccccc1)c1ccccc1 | > 46 µM (inactive)
C[C@](Cc1ccc(O)c(O)c1)(NN)C(=O)O | > 46 µM (inactive)
O=c1onc2cnc3ccccc3n12 | > 46 µM (inactive)
O=C(O)c1ccccc1Nc1cccc(OCc2ccc3ccccc3n2)c1 | > 46 µM (inactive)
COc1cc(/C=C(\C#N)C(=O)c2ccc(O)c(O)c2)cc(I)c1O | > 46 µM (inactive)
COc1cc(CC(=O)O)ccc1O | > 46 µM (inactive)

biological target: Glucocorticoid receptor (Homo sapiens) (UniProt P04150); test: GR-EFC Redistribution (AID 451); settings: CHO-K1 GR-EFC translocation, beta-gal luminescence, 2 h
Method in brief: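 Translocation of GR-ED fusion to nuclear EA restores b-gal, read by luminescence after 1 h room-temperature detection. Engineered CHO-K1 biosensor cells, 1,000/well, exposed 2 h at 37 C to titrations up to 46 uM final.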

Compound | Potency
COc1ccccc1N1CCN(CCN(C(=O)c2ccc(F)cc2)c2ccccn2)CC1 | > 46 µM (inactive)
O=C1Nc2ccc(I)cc2/C1=C/c1cc(Br)c(O)c(Br)c1 | > 46 µM (inactive)
CCN(CC)CCCCCCCCOC(=O)c1cc(OC)c(OC)c(OC)c1 | > 46 µM (inactive)
NC(=Nc1ccccc1)NC(=O)c1nc(Cl)c(N)nc1N | > 46 µM (inactive)
O=C(OCCN1CCOCC1)C1(c2ccccc2)CCCCC1 | > 46 µM (inactive)
CC(C)[C@H](NC(=O)OCc1ccccc1)C(=O)N[C@H](C=O)Cc1ccccc1 (Cbz-Val-Phe-aldehyde) | > 46 µM (inactive)
O=C(O)C1=CCCNC1 | > 46 µM (inactive)
NCCNS(=O)(=O)c1cccc2c(Cl)cccc12 | > 46 µM (inactive)
O=c1[nH]c(=O)c2nc3ccccc3nc2[nH]1 | > 46 µM (inactive)
CC1CCN(CC[C@H]2CCCN2S(=O)(=O)c2cccc(O)c2)CC1 | > 46 µM (inactive)
CCc1ccc2c(-c3cccc(Cl)c3)nc(=O)n(CC)c2n1 | > 46 µM (inactive)
N[C@H](C(=O)O)[C@H](O)C(=O)O | > 46 µM (inactive)
Cc1nc(N=Nc2cc(S(=O)(=O)O)c3cc([N+](=O)[O-])cc(S(=O)(=O)O)c3c2)c(COP(=O)(O)O)c(C=O)c1O | > 46 µM (inactive)
NC1(C(=O)O)CC1 | > 46 µM (inactive)
OC1(c2ccc(Cl)cc2)CCN(Cc2c[nH]c3ccccc23)CC1 | > 46 µM (inactive)
C/C(=C\c1ccc(C(=O)O)cc1)c1ccc2c(c1)C(C)(C)CCC2(C)C | > 46 µM (inactive)
COc1cc(CNC(=O)CCCCCCC(C)C)ccc1O | > 46 µM (inactive)

Compound | Potency
CCCCCCCCCCC/C=C\C(C)(C)/C=C\CCCC(=O)O | > 46 µM (inactive)
N=C(N)SCCN | > 46 µM (inactive)
O=C(O)C1=CC(=C(c2ccc(O)c(C(=O)O)c2)c2ccc(O)c(C(=O)O)c2)C=CC1=O | > 46 µM (inactive)
CCCn1c(=O)c(C)cn2nc(N)nc12 | > 46 µM (inactive)
COc1ccc2c(c1)c(CC(=O)O)c(C)n2Cc1ccc(Cl)cc1 | > 46 µM (inactive)
CC(=O)NNC(=O)N1Cc2ccccc2Oc2ccc(Cl)cc21 | > 46 µM (inactive)
O=C(O)Cc1c[nH]c2ccc(O)cc12 | > 46 µM (inactive)
NC[C@@H]1O[C@H](c2ccccc2)Cc2c1ccc(O)c2O | > 46 µM (inactive)
CCCCCC[C@@H]([C@@H](C)O)n1cnc2c(N)ncnc21 | > 46 µM (inactive)
NC(=O)CNCCC(c1ccccc1)c1ccccc1 | > 46 µM (inactive)
C[C@](Cc1ccc(O)c(O)c1)(NN)C(=O)O | > 46 µM (inactive)
C=C1C(=O)O[C@@H]2[C@H]3O[C@]3(C)CCC=C(C)CC[C@@H]12 | > 46 µM (inactive)
O=c1onc2cnc3ccccc3n12 | > 46 µM (inactive)
O=C(O)c1ccccc1Nc1cccc(OCc2ccc3ccccc3n2)c1 | > 46 µM (inactive)
COc1cc(/C=C(\C#N)C(=O)c2ccc(O)c(O)c2)cc(I)c1O | > 46 µM (inactive)
COc1cc(CC(=O)O)ccc1O | > 46 µM (inactive)
